# PubChem BioAssay (NCATS)
# Inconclusive results are not listed. Entries that show only a call come without a potency. Active and inactive are the calls of the source. Calls come from the whole dose curve; as a rule, active = well fitted curve in the direction sought with a large enough effect; inconclusive = small, poorly fitted or top-dose-only effect, or another doubt; inactive = no such curve, though single readings can be large; an effect the other way counts as inactive or inconclusive.
# What was measured:
# [1] = target: N-terminal Xaa-Pro-Lys N-methyltransferase 1 (Homo sapiens) (UniProt Q9BV86); assay: qHTS Assay for Inhibitors of N-terminal methyltransferase 1 (NTMT1): LOPAC validation of the NTMT1 SAHH-coupled ThioGlo3 Assay (AID 1347143);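 note: SAH from peptide methylation measured as thiol fluorescence via SAHH coupling and ThioGlo3; nearly all actives have a fitted effect of over 70% in size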
# N-terminal Xaa-Pro-Lys N-methyltransferase 1 (Homo sapiens), sequence (Q9BV86 whole entry, looked up): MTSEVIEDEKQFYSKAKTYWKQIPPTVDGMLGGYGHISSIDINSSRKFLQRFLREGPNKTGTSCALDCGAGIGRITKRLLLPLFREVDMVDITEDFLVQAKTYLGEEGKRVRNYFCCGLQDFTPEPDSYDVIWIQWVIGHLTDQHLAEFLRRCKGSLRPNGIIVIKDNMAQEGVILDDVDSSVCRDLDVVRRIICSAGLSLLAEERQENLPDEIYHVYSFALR
# Procedure, shortened: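 Recombinant human NTMT1 (125nM) was pre-incubated 1 min at room temperature with compounds over a concentration range, then a mix of 100uM SAM, 10uM SAHH and 15uM ThioGlo3 (concentrations in added reagent) was added. ThioGlo3 fluorescence (ex 340/em 450nm) after 30 min was normalized to the initial reading.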
# [2] = test system: Zika virus NS2B-NS3 protease (unlinked); assay: Optimization of GU AMC qHTS for Zika virus inhibitors: Unlinked NS2B-NS3 protease assay (AID 1347151); note: nearly all actives have a fitted effect of over 80% in size
# Procedure, shortened: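 Noncovalent complex of NS2B hydrophilic domain and NS3 protease domain, 25 nM final, in 10 mM Tris-HCl pH 8.0, 0.01% Tween 20. AMC fluorescence change over 15 min at room temperature was fitted to a 4-parameter Hill equation.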
# [3] = qHTS of pediatric cancer cell lines to identify multiple opportunities for drug repurposing: Confirmatory screen for Rh41 cells (AID 1347123); conditions: Rh41 rhabdomyosarcoma cells, viability/cytotoxicity qHTS;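 note: 48 h compound exposure; nearly all actives have a fitted effect of over 60% in size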
# Procedure, shortened: (§1)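 Viability after 48 h compound treatment at 37C, 500-1,000 cells/well, read as ATP luminescence with CellTiter-Glo. Primary screens used 11-point (MIPE, 0.78 nM-46 µM) or 8-point (NPC, 0.59 nM-46 µM) final concentrations; follow-up screens used 11-point dilutions.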
# [4] = qHTS of pediatric cancer cell lines to identify multiple opportunities for drug repurposing: Confirmatory screen for RD cells (AID 1347124); conditions: RD rhabdomyosarcoma cell viability;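 note: cells exposed to compound for 48 h before viability readout; nearly all actives have a fitted effect of over 65% in size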
# Procedure, shortened: as §1
# [5] = qHTS of pediatric cancer cell lines to identify multiple opportunities for drug repurposing: Confirmatory screen for Rh18 cells (AID 1347125); conditions: Rh18 rhabdomyosarcoma cells, viability; note: nearly all actives have a fitted effect of over 55% in size
# Procedure, shortened: as §1
# [6] = qHTS of pediatric cancer cell lines to identify multiple opportunities for drug repurposing: Confirmatory screen for Rh30 cells (AID 1347126); conditions: Rh30 rhabdomyosarcoma cell viability; note: nearly all actives have a fitted effect of over 55% in size
# Procedure, shortened: as §1
# [7] = qHTS of pediatric cancer cell lines to identify multiple opportunities for drug repurposing: Confirmatory screen for Saos-2 cells (AID 1347127); conditions: Saos-2 osteosarcoma cell viability; note: nearly all actives have a fitted effect of over 60% in size
# Procedure, shortened: as §1
# [8] = qHTS of pediatric cancer cell lines to identify multiple opportunities for drug repurposing: Confirmatory screen for OHS-50 cells (AID 1347128); conditions: OHS-50 osteosarcoma cells viability;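 note: compound exposure lasted 48 h at 37 degrees C; nearly all actives have a fitted effect of over 55% in size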
# Excerpt: Drug repurposing or repositioning has been offered as a strategy for drug development in oncology programs. This approach has special potential for childhood cancers and other rare or orphan diseases, where the expected return on new drug development has been a disincentive to pharmaceuticals.
# In this project we exploit the poly-pharmacology of drugs to discover new indications via phenotypic screening of a panel of 19 well-characterized cell lines derived from solid tumors seen in children and adolescents. The goal is to identify approved drugs with previously unrecognized anticancer properties that has the potential to reveal new mechanisms and biological processes involved in carcinogenesis or drug resistance. We employed a titration-based paradigm (quantitative high-throughput screening or qHTS), where all compounds were tested at multiple concentrations for their effect on cell viability. […] We screened the NIH Chemical Genomics Center (NCGC) Pharmaceutical Collection (NPC) and Mechanism Interrogation Plate (MIPE) small molecule collections of approved and investigational compounds against these cell lines; and measured metabolically active cells after 48 hours of compound treatment as a proxy for cell viability. […]
# [1] Shen, M et al. Quantitative high-throughput phenotypic screening of pediatric cancer cell lines identifies multiple opportunities for drug repurposing. […]
# [9] = qHTS of pediatric cancer cell lines to identify multiple opportunities for drug repurposing: Confirmatory screen for SK-N-SH cells (AID 1347129); conditions: SK-N-SH neuroblastoma cell viability;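 note: cells exposed to compound for 48 h before viability read; nearly all actives have a fitted effect of over 60% in size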
# Procedure, shortened: as §1
# [10] = target: Furin (Homo sapiens) (UniProt P09958); assay: Furin counterscreen qHTS for Zika virus inhibitors (AID 1347149); note: nearly all actives have a fitted effect of over 70% in size
# Furin (Homo sapiens), sequence (P09958 whole entry, looked up): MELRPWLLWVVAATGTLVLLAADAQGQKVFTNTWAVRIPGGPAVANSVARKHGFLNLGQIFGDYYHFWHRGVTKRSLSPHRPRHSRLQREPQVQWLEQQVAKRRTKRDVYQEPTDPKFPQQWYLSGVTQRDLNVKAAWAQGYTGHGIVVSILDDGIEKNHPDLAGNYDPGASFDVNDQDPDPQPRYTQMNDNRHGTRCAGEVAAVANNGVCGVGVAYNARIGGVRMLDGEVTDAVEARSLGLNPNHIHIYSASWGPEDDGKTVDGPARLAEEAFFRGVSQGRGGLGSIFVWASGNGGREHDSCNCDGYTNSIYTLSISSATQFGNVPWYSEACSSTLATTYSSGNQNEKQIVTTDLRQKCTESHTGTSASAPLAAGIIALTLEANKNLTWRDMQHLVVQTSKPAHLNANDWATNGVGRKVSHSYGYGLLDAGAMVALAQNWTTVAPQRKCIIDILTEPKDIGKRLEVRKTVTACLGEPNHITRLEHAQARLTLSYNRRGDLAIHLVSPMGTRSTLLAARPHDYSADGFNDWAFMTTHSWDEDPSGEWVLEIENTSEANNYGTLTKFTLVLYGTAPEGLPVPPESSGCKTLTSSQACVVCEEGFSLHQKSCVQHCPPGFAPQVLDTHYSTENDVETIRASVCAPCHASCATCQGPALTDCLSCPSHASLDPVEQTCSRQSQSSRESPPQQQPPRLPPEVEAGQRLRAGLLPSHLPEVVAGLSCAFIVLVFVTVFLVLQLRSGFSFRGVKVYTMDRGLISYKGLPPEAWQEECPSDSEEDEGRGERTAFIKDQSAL
# Procedure, shortened: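 Fluorogenic cleavage of BOC-RVRR-AMC (2 microM final, Km ~15 µM) was monitored (ex 340, em 450 nm) at 37C after 15 min RT preincubation of 5 nM furin with compounds in HEPES pH 7.0 buffer with CaCl2 and Triton X-100. Percent inhibition was fitted to a 4-parameter Hill curve.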
# Potency is the fitted concentration of half-maximal effect.
compound,measurement,setting,value
C[N+]1(C)C2CCC1CC(OC(=O)c1c[nH]c3ccccc13)C2 (stereo not given),Potency,[1],31.6 µM (active)
same,Potency,[2],inactive
CCN(CC)c1ncnc2c1ncn2[C@@H]1O[C@H](COP(=O)(O)OP(=O)(O)C(Br)(Br)P(=O)(O)O)[C@@H](O)[C@H]1O,Potency,[1],inactive
CN(N=O)c1ccc(O)c(O)c1,Potency,[1],35.5 µM (active)
N[C@@H](Cn1oc(=O)[nH]c1=O)C(=O)O,Potency,[1],inactive
same,Potency,[2],inactive
N#C/C(=C/c1ccc(O)c(O)c1)C(N)=S,Potency,[1],44.7 µM (active)
C[C@H](N)Cc1cccc(C(F)(F)F)c1,Potency,[1],inactive
same,Potency,[2],inactive
CCCN1CCC[C@@H](c2cccc(O)c2)C1,Potency,[1],inactive
same,Potency,[2],inactive
NC(=O)CI,Potency,[1],20 µM (active)
C[CH2][Hg][S]c1ccccc1C(=O)O,Potency,[3],1.17 µM (active)
same,Potency,[4],7.37 µM (active)
same,Potency,[5],16.5 µM (active)
same,Potency,[6],4.14 µM (active)
same,Potency,[7],2.93 µM (active)
same,Potency,[8],9.27 µM (active)
same,Potency,[9],5.26 µM (active)
CN1CC[C@@]2(C)c3cc(O)ccc3N(C)C12 (stereo not given in full),Potency,[1],44.7 µM (active)
CCCN1CCc2cc(O)cc3c2[C@H]1Cc1ccc(O)c(O)c1-3,Potency,[1],35.5 µM (active)
same,Potency,[2],26.7 µM (active)
C[C@H](N)CN1CCc2ccc(Br)cc21,Potency,[1],inactive
same,Potency,[2],inactive
Nc1ncnc2c1ncn2[C@@H]1O[C@H](COP(=O)(O)CP(=O)(O)OP(=O)(O)O)C(O)[C@H]1O (stereo not given in full),Potency,[1],inactive
CC(C)NP(=O)(NC(C)C)OP(=O)(NC(C)C)NC(C)C,Potency,[1],inactive
same,Potency,[2],inactive
[Cl-].[Cl][Pt].[NH2-].[NH2-].c1ccncc1,Potency,[1],7.08 µM (active)
same,Potency,[2],inactive
CCCN1CCc2cccc3c2[C@H]1Cc1ccc(O)c(O)c1-3,Potency,[1],15.8 µM (active)
same,Potency,[2],29.9 µM (active)
CCN1C[C@@]2(COC)C3[C@@H](OC)C4[C@H]1C3([C@@H]1C[C@@]3(O)[C@H](OC(=O)c5ccccc5)[C@@H]1[C@]4(OC(C)=O)[C@@H](O)[C@@H]3OC)[C@H](OC)C[C@H]2O,Potency,[1],inactive
O=P(O)(O)C(Cl)(Cl)P(=O)(O)O,Potency,[1],inactive
CC(N)[C@H](O)c1ccc(O)c(O)c1 (stereo not given in full),Potency,[1],50.1 µM (active)
O=c1ccc2[nH]cc(C3=CCNCC3)c2[nH]1,Potency,[1],56.2 µM (active)
same,Potency,[10],24.1 µM (active)
same,Potency,[2],37.7 µM (active)
CCCC[N+]1(C)C2CC(OC(=O)[C@H](CO)c3ccccc3)CC1C1OC12 (stereo not given in full),Potency,[1],inactive
same,Potency,[2],inactive
CCCN(CCC)CCc1ccc(O)c(O)c1,Potency,[1],inactive
COc1ccc(CNC(=O)/C=C/c2ccc3[nH]cc(CCN(C)C)c3c2)cc1,Potency,[1],inactive
same,Potency,[2],inactive
C[N+]1(C)CCC(OC(=O)C(c2ccccc2)c2ccccc2)CC1,Potency,[1],63.1 µM (active)
O=[N+]([O-])c1cc(O)c(O)c([N+](=O)[O-])c1,Potency,[1],44.7 µM (active)
CN(N=O)c1cc(O)ccc1O,Potency,[1],3.55 µM (active)
same,Potency,[2],inactive
C[N+]1(C)CCOC(O)(c2ccc(-c3ccc(C4(O)C[N+](C)(C)CCO4)cc3)cc2)C1 (stereo not given),Potency,[1],inactive
same,Potency,[2],inactive
c1ccc2c(N3CCNCC3)cccc2c1,Potency,[1],50.1 µM (active)
same,Potency,[2],26.7 µM (active)
O=C1/C(=C/c2ccccc2)C[C@@]2(O)[C@H]3Cc4ccc(O)c5c4[C@@]2(CCN3CC2CC2)[C@H]1O5,Potency,[1],50.1 µM (active)
C[C@]12Cc3cn4c(nc3C=C1CCC1C2CC[C@@]2(C)[C@H]1CC[C@@]2(O)C#N)nc1ccccc14 (stereo not given in full),Potency,[1],inactive
O=S1(=O)N(CCN2CC=C(c3c[nH]c4cc(F)ccc34)CC2)c2cccc3c2N1CCC3,Potency,[1],50.1 µM (active)
same,Potency,[2],inactive
C[C@@]1(C(=O)O)CC[C@]2(C)CC[C@]3(C)C4=CC(=O)c5cc(O)c(O)cc5[C@]4(C)CC[C@@]3(C)[C@@H]2C1,Potency,[10],inactive
O=C1C=CC(=O)C=C1,Potency,[1],inactive
same,Potency,[2],inactive
CN1C2CCC1CC(OC(c1ccccc1)c1ccccc1N)C2 (stereo not given),Potency,[1],inactive
same,Potency,[2],inactive
C[C@H]1C2Cc3ccc(O)cc3[C@@]1(C)CCN2CC1CC1,Potency,[1],inactive
same,Potency,[2],inactive
NC(N)=Nc1ccc2[nH]c3c(c2c1)C[C@@]1(O)[C@H]2Cc4ccc(O)c5c4[C@@]1(CCN2CC1CC1)[C@H]3O5,Potency,[1],22.4 µM (active)
same,Potency,[2],inactive
CC[C@H](C)[C@H]1O[C@]2(C=C[C@@H]1C)C[C@@H]1C[C@@H](C/C=C(\C)[C@@H](O[C@H]3C[C@H](OC)[C@@H](O[C@H]4C[C@H](OC)[C@@H](O)[C@H](C)O4)[C@H](C)O3)[C@@H](C)/C=C/C=C3\CO[C@@H]4[C@H](O)C(C)=C[C@@H](C(=O)O1)[C@]34O)O2,Potency,[10],inactive
same,Potency,[2],inactive
